Most compounds without a hit are left out; they make up all but 2.8% or so of the library.
KKLEB cytotox – CF airway cell cytotoxicity counter-screen; AID 602141; 360,000 compounds, 0.36% hits; KKLEB CF airway cells viability, ATPlite luminescence, overnight; active compounds read low; cells stimulated with P. aeruginosa culture filtrate; activity change (cytotoxicity), % at 5 µM;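 active = corrected activity change at or below -50% at 5 µM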
Peg3 prom inh – inhibitors of Peg3 promoter. HeLa PEG-Prom luciferase reporter, luminescence, overnight. inhibition, % at 20 µM. 360,000 compounds, 1.7% hits. AID 588405;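 active = inhibition of at least 50% at 20 µM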
HIF-2a inh – inhibitors of HIF-2a; 786-0 RCC cells HIF-2a reporter, luciferase luminescence, overnight; inhibition, % at 18.8 µM; 360,000 compounds, 0.72% hits;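 active = inhibition of the luminescence signal of 40% or more relative to plate controls, in a single-dose primary screen at 18.75 µM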
Shn3 inh set2 – inhibitors of Schnurri-3 3'UTR reporter in osteoblasts. Clone20 osteoblast Shn3 3'UTR firefly luciferase, 24 h. inhibition, % at 12.5 µM. 360,000 compounds, 0.52% hits. AID 588674;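 active = mean inhibition of at least 75% with every replicate also reaching 75%; inconclusive = mean inhibition at least 75% but some replicate below; inactive = mean inhibition below 75%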;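 also: 0% = median of neutral control wells and 100% = pilot-screen positive control compound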
TRPM1 prom inh – inhibitors of MITF-driven TRPM1 promoter in melanoma cells | SK-MEL-5 TRPM1 promoter luciferase, 24 h | inhibition, % at 12.5 µM | 330,000 compounds, 0.83% hits | AID 488899;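 active = mean inhibition across replicates of 60% or more, whatever share of single replicates reaches that level; inconclusive = some that reach 60%, reason not given; inactive = mean inhibition across replicates below 60%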
CF NFkB block – cystic fibrosis NF-kB activation inhibition. AID 588850. 360,000 compounds, 0.86% hits. KKLEB NF-kB-GFP reporter, PAF-induced, GFP fluorescence overnight. inhibition, % at 5 µM;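 active = at least 50% inhibition at 5 µM, scaled per plate between neutral and stimulator controls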;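 also: PAF is a Pseudomonas aeruginosa culture filtrate used as stimulus; plate controls were PAF-stimulated DMSO wells for no effect and unstimulated DMSO wells for full effect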
An asterisk follows results filed as active; ? = inconclusive; nt = no result shown.

SMILES	KKLEB cytotox	Peg3 prom inh	HIF-2a inh	Shn3 inh set2	TRPM1 prom inh	CF NFkB block
C=C(C(=O)c1ccccc1)C(C)CC(=O)c1ccccc1 (stereo not given)	-26	72*	26	6	3	14
Cc1cccc(CN2CCc3c([nH]c4ccccc34)C2)c1	5	17	22	-2	18	-5
CCCCCCCNC(=O)C1(CC2CC(c3ccc(Cl)cc3)=NO2)CCNCC1 (stereo not given)	-19	111*	-2	2	88*	25
CCc1nc2ccc(C(=O)NCCc3c[nH]c4ccccc34)cn2c1N(C)CCCc1ccccc1	17	61*	16	24	nt	-42
CC(C)[C@H](NC(=O)c1ccc(C(C)(C)C)cc1)C(=O)N1CCN(Cc2ccc3c(c2)OCO3)CC1	5	20	-3	34	22	5
COc1cc2[nH]c(=O)n(CCCCCC(=O)N3CCN(c4ccccc4)CC3)c(=O)c2cc1OC	-5	58*	26	-13	-9	15
O=[N+]([O-])c1c(Nc2ccccn2)cc(Cl)c2nonc12	-44	108*	96*	95*	76*	67*
COC(=O)C1=C(C)N(Cc2ccccc2)C(=NCc2cc(OC)c(OC)c(OC)c2)N[C@H]1c1ccc(Br)cc1	-30	106*	-4	10	55	40
Cc1ccc2nc(C)cc(N/N=C/c3cccc(O)c3)c2c1	-1	-5	-38	0	-20	11
CCN1CCN(c2ccc(S(=O)(=O)N3CCCCC3)cc2NC(=O)/C=C/c2cc(OC)ccc2OC)CC1	-9	101*	3	40	24	-4
COc1cccc(/C=C2/Sc3ccc(C(=O)NCCN4CCCCCC4)cc3NC2=O)c1	-7	100*	15	-12	74*	6
Cc1cc(C)c(C)c(S(=O)(=O)NCCN2CCOCC2)c1C	-9	18	17	8	1	-8
O=c1[nH]c(C2CCCN(S(=O)(=O)c3cccc(Cl)c3)C2)nc2c1nnn2Cc1ccc2c(c1)OCCO2 (stereo not given)	13	51*	23	-3	-15	17
CCn1cc(C(=O)NCc2ccco2)c(=O)c2cc(S(=O)(=O)N3CCC(C)CC3)ccc21	-5	18	29	22	13	-16
CCOC(=O)C1(Cc2ccc(Cl)cc2)CCN(C(C)Cc2ccc(O)c(OC)c2)CC1 (stereo not given)	-3	9	6	92*	5	12
Cc1ccc(Nc2c(-c3ccccn3)nc3cccc(C)n23)cc1	-35	35	29	90*	71*	24
CC(=O)OCC(=O)[C@@]1(O)CC[C@H]2[C@@H]3CCC4=CC(=O)C=C[C@]4(C)[C@H]3[C@@H](O)C[C@@]21C	2	-10	27	-4	-7	80*
O=c1cc(-c2cccc(F)c2)oc2ccccc12	-4	-110	-176	-15	-28	-29
CC(C)N1CCC2(CC1)N=C(c1ccc3c(c1)OCO3)CC(c1cc(Cl)ccc1O)N2 (stereo not given)	-31	101*	-128	-17	-12	27
CN(Cc1ccc(Cl)cc1)C(=O)CNC(=O)C12CC3CC(CC(C3)C1)C2	-9	2	14	15	5	8
OCC1OC(n2cnc3c(NCc4ccco4)ncnc32)C(O)C1O (stereo not given)	-22	87*	-87	?	?	48
COc1ccc(C2=CCC3CCCCN3C2)cc1OC (stereo not given)	13	10	0	-16	4	-11
Oc1cc(Nc2ccccc2)cc2cccnc12	-20	15	-4	94*	56	78*
CC(=O)Nc1ccccc1C	-4	11	13	-18	3	16
O=C(Nc1ccccc1N1CCN(C(=O)c2ccc(Cl)cc2)CC1)c1ccc([N+](=O)[O-])o1	-15	27	9	-45	87*	4
SMILES	KKLEB cytotox	Peg3 prom inh	HIF-2a inh	Shn3 inh set2	TRPM1 prom inh	CF NFkB block
Cc1ccc(NS(=O)(=O)c2cccc(C(=O)N3CCN(C(=O)c4ccco4)CC3)c2)cc1	8	3	19	5	13	-11
CC(=O)c1ccc(Nc2nc(C(N)Cc3ccc(C(F)(F)F)cc3)cs2)cc1 (stereo not given)	-10	45	6	10	nt	-4
Cc1ccc(C(CNS(=O)(=O)c2ccc([N+](=O)[O-])cc2)N2CCN(C)CC2)cc1 (stereo not given)	-14	-2	6	-35	-5	-11
Cc1nn(C(C)C)c(C)c1CN1CCC(C(=O)Nc2cccc(-c3cccc(F)c3)c2)CC1	-5	89*	0	14	61*	31
COc1ccc(S(=O)(=O)N2CCC(C(N)=O)CC2)cc1C(=O)N1CCCCCC1	5	6	6	4	3	-21
Cc1cc(NC(=O)CSc2nc3sc(C)c(C)c3c(=O)n2C2CCCC2)no1	-59*	20	9	42	-1	36
CCOc1ccc(-c2[nH]ncc2Oc2ccccc2OCC)c(O)c1	-7	55*	25	23	15	3
Cc1ccc(S(=O)(=O)N(C)C)cc1NC(=O)COc1ccccc1C(=O)Nc1ccccc1	-17	60*	13	49	-1	15
CCCCN(C)C(=O)c1ccc(Nc2nc(C(N)Cc3ccccc3)cs2)nc1 (stereo not given)	-12	40	2	14	nt	36
CCC(=O)N(Cc1cc(=O)[nH]c2ccccc12)c1ccc(C)cc1	-1	4	14	2	10	12
CC(C)(C)c1cc(C(=O)N/N=C/c2ccccc2O)n(-c2ccccc2)n1	4	50*	8	91*	48	-10
COc1ccc(-c2noc(CNS(=O)(=O)c3ccc(NC(C)=O)cc3)n2)cc1	-7	-11	-11	7	8	-14
COc1ncnc2c1oc1nc(CC(C)C)c3c(c12)CCCC3	-6	9	14	17	-20	12
COc1ccc(-c2noc(CCCC(=O)N3CCN(c4cc(C)ccc4C)CC3)n2)cc1	12	-283	-214	-50	-63	-1
CN1C(=O)N(CC(=O)N2CCN(S(=O)(=O)c3ccc4c(c3)CCC4)CC2)C(=O)C12CCCCC2	-5	-5	11	3	-1	10
CCOC(=O)C1CCN(c2ccccc2CN2CCN(c3ccccc3OCC)CC2)CC1	-15	92*	-29	25	7	33
CC(=O)Nc1ccc(S(=O)(=O)N[C@@H](C)C(=O)OCC(=O)NC2CCCC2)cc1	-14	14	3	-19	12	0
CCCN(CC(=O)Nc1ccccc1Br)CC(=O)Nc1ccc(F)c(F)c1F	-7	16	19	-44	1	9
CCOC(=O)Cc1c(C)nc2c(-c3cccc(Br)c3)c[nH]n2c1=O	-11	58*	3	20	3	-4
O=C(O)CCCc1ccc2c(c1)CCc1ccccc1-2	-2	4	68*	15	88*	-24
